Compounds without any hit were thinned out: in the full panel of roughly 83,000, 20% have a hit.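 Results are percent growth after 48 hours of single-concentration exposure. 100 means growth as in untreated cells, lower positive values show inhibition; negative values down to -100 show cell death.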 Calls of active or inactive are those of the source.

This assay has as its system OVCAR-3 ovarian. Put plainly: NCI-60 one-dose screen, 48 h (100 = growth as untreated, 0 = no growth, -100 = all killed). The note with it: 10 µM unless noted. As to the method: Growth inhibition of the OVCAR-3 human tumor cell line is measured as a screen for anti-cancer activity. Cells are grown in 96 well plates and exposed to the test compound for 48 hours. Compounds are tested at a single concentration, which is 10^-5 M for most compounds. The reported endpoint is percent growth (GI% or GIPRCNT), where numbers from 0 - 100% represent growth inhibition, and numbers from -100% - 0 represent cell death. For example, a value of 40 represents 60% growth inhibition. A value of 0 means no net growth occurred over the course of the experiment. A value of -40 indicates 40% of cells at the beginning of the experiment died by the end of the experiment. A value of -100 means all cells are dead at the end of the experiment.
NCI-60 Human Tumor Cell Lines Screen was performed using the standard one-dose NCI protocol, which is described in more detail at https://dtp.cancer.gov/discovery_development/nci-60/default.htm.
Compounds with GIPRCNT values below 10 were considered active. Activity score was based on GIPRCNT using the following formula: […]
Score is 0 for GIPRCNT values of 100 or above, 50 for GIPRCNT values of 0, and 100 for GIPRCNT values of -100.
With `CN(C)CCC(=O)Nc1ccc(-n2cc(-c3cccc(NC(=S)Nc4cccc(-c5cn(-c6ccc(NC(=O)CCN(C)C)cc6)nn5)c4)c3)nn2)cc1`, the growth is 94.6% (inactive). Consider `CCCn1c(N)c(C(=O)CNc2ccc(I)cc2)c(=O)[nH]c1=O`, for which the growth is 64.9% (inactive). With `O=CN1N=C(c2ccc(Nc3ccnc4cc(Cl)ccc34)cc2)CC1c1ccc(Cl)cc1` (stereo not given), the growth is -24.1% (active).

For `COC(=O)CC1=C(c2ccc([N+](=O)[O-])cc2)CCC1=O`, the growth is 121% (inactive). The same measure for `c1ccc(N2c3nc4ccccc4cc3Sc3cc4ccccc4nc32)nc1`: 96.7% (inactive); for `Nc1nc(Nc2ccccc2SSc2ccccc2Nc2nc(N)nc(-c3cccc(Cl)c3)n2)nc(-c2cccc(Cl)c2)n1`: 96.2% (inactive). In the case of `COc1cc(/C=C/C(=O)c2c(C)n([O-])c3ccc(Cl)cc3[n+]2=O)cc(OC)c1OC`, the growth is 102% (inactive). The result for `O=C(COc1cccc(/C=C2\Oc3ccc4ccccc4c3C2=O)c1)c1ccc(Cl)cc1` reads 93.8% (inactive); that for `CC1c2ccccc2-c2ccccc2N1C` (stereo not given), 104% (inactive); that for `COc1cnc2c(c1)C(=O)c1c-2n(CCCN2CCCC2)c(=O)c2cc(F)ccc12`, -29.1% (active). On to `COC(=O)[C@H]1[C@H]2C[C@@H]3c4[nH]c5cc(OC)ccc5c4CCN3C[C@H]2C[C@@H](OC(=O)/C=C/c2cc(OC)c(OC)c(OC)c2)[C@@H]1OC`, for which the growth is -42.8% (active). On to `CC(=O)OCC(=O)[C@@]1(O)CC[C@H]2[C@@H]3CCC4=CC(=O)CC[C@]4(C)[C@@]3(F)[C@@H](O)C[C@@]21C`, for which the growth was 106% (inactive). `C1CCC(C(CC2CCCCN2)C2CCCCC2)CC1` (stereo not given): the growth was -3.79% (active). The result for `CC[C@@H](C)/C=C(C)/C=C/C(=O)c1c(O)c(-c2ccc(O)cc2)cn(OC2CC(=O)CCC(C)OC(=O)CC2O)c1=O` (stereo not given in full) reads 18.7% (inactive); that for `O=C(N/N=C/c1ccc(Cl)cc1Cl)c1ccccc1Nc1cccc(C(F)(F)F)c1`, 53.3% (inactive). On to `Nc1c(C(=O)Nc2cccc(Cl)c2)sc2nc3c(cc12)C(O)CCC3` (stereo not given), for which the growth was -33.4% (active). The same measure for `Nc1nc(Nc2ccccc2SSc2ccccc2Nc2nc(N)nc(C(Cl)(Cl)Cl)n2)nc(C(Cl)(Cl)Cl)n1`: 64.6% (inactive). The result for `COc1ccc(C(=O)/C=C/c2ccc(C)cc2)cc1OC` reads 4.42% (active); that for `N#Cc1c(-c2ccccc2)cc(-c2ccccc2)n(CCCCC(=O)O)c1=O`, 101% (inactive). The same measure for `COc1ccc(OC)c(CCn2cncc2-c2c[nH]c3cc(Br)ccc23)c1`: 32.7% (inactive); for `Cc1n(Cc2ccc3ccccc3c2)cc[n+]1Cc1ccc2ccccc2c1`: -1.02% (active); for `CC(=O)Nc1cc(C(c2ccccc2)c2ccccc2)cc(C(c2ccccc2)c2ccccc2)c1C`: 49.8% (inactive). In the case of `COc1ccc2c(c1)C(=Nc1cc(OC)c(OC)c(OC)c1)C(=O)N2`, the growth is 72.4% (inactive).

Turning to `O=C(/C=C(\Nc1ccccc1)c1ccccc1)c1cn(-c2ccc([N+](=O)[O-])cc2)nn1`, the growth is 112% (inactive). In the case of `COc1ccc(C2=NN(C=O)C(c3cccc(Nc4ccnc5cc(Cl)ccc45)c3)C2)cc1` (stereo not given), the growth was 13.8% (inactive). The result for `N#Cc1c(NC(=O)c2ccco2)[n+]([O-])c2ccccc2[n+]1[O-]` reads 115% (inactive); that for `C=C1CC[C@@H]2[C@](C)(COC(C)=O)[C@H](OC(C)=O)CC[C@@]2(C)[C@@H]1CC(NCc1ccccc1)C1=CCOC1=O` (stereo not given in full), 31.8% (inactive). The result for `Cn1c(N2N=C(c3ccc(Cl)cc3)CC2c2ccccc2)nc(-c2ccccc2)c(C#N)c1=O` (stereo not given) reads 71.7% (inactive); that for `CCCCCCCCCCN1CCC(N2CCCCC2)CC1`, 20.1% (inactive); that for `CC1C(=O)NC2=Nc3ccccc3C(=O)NN21` (stereo not given), 116% (inactive).

Regarding `CN[C@@H]1C(OC2[C@H](O[C@H]3[C@H](O)[C@@H](O)[C@H](N=C(N)N)[C@@H](O)[C@@H]3N=C(N)N)OC(C)[C@]2(O)CO)OC(CO)C(O)C1O` (stereo not given in full), the growth is 116% (inactive). For `CCCCN=C(N)c1ccc(OCCSCCOc2ccc(C(N)=NCCCC)cc2)cc1`, the growth was 39.6% (inactive).

For `O=C(N/N=C/c1cccc([N+](=O)[O-])c1)c1ccc(Br)o1`, the growth is 111% (inactive).

As for `COc1ccc(C(=O)COc2cccc(/C=C3\COc4ccc5ccccc5c4C3=O)c2)cc1`, the growth is 64% (inactive). As for `CO[C@H]1/C=C/O[C@@]2(C)Oc3c(C)c(O)c4c(O)c(c(/C=N/N5C(C)CN(Cc6ccc(C#N)cc6)CC5C)c(O)c4c3C2=O)NC(=O)/C(C)=C\C=C\[C@H](C)[C@H](O)[C@@H](C)[C@@H](O)[C@@H](C)[C@H](OC(C)=O)[C@@H]1C` (stereo not given in full), the growth is -21.1% (active). As for `O=c1ncc(-c2ccc(C(F)(F)F)cc2)c(NC2CCCCCC2)[nH]1`, the growth was -2.84% (active). The same measure for `Cc1ccc(S(=O)(=O)NCCN2c3nc4ccccc4cc3Sc3cc4ccccc4nc32)cc1`: 83.7% (inactive); for `O=C(COc1ccc(/C=C2\Oc3ccc4ccccc4c3C2=O)cc1)c1ccc([N+](=O)[O-])cc1`: 158% (inactive); for `c1ccc(COc2ccc(Nc3ncnc4c3cnn4-c3ccccc3)cc2)cc1`: 113% (inactive). Turning to `Cc1ccc(N/N=C(/C(=O)c2ccc(Cl)cc2)c2nc(C)cc(=O)[nH]2)cc1`, the growth was 95.8% (inactive).

Values taken from PubChem BioAssay (NCI).
